From PubChem BioAssay AID1839 (Johns Hopkins Ion Channel Center, 2009)
Screen size: about 2,400 compounds; about 220 (9.2%) were called active. For the sample, actives were picked, then their nearest neighbours and some compounds at random. Unmarked numbers belong to inactive results.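 How the source made its calls: active means signal change above the mean of dofetilide-free buffer controls plus 3 SD, so a positive margin; inactive means the rest.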

Assay: thallium signal changes without hERG – cell-based, CHO-K1 parental line, FluxOR thallium flux, counter-screen for hERG block protection project, confirmation (AID 1839);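 further: compounds applied alone with no dofetilide to cells lacking hERG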
Conditions: CHO-K1 parental cells, FluxOR thallium flux fluorescence; at 10 µM

First: Cc1ccc(/C(O)=C2\C(=O)C(=O)N(Cc3cccnc3)C2c2ccccc2[N+](=O)[O-])cc1 (centres undefined)
Second: Cc1ccc(C(=O)Nc2nc3ccccc3c(=O)s2)cc1
The signal change vs control minus 3*SD hit threshold (margin above threshold, higher = more increase) of the first is lower: -21.1% for the first, -16.6% for the second.

First: COc1cc(NC(=O)c2ccccc2)c(OC)cc1NC(=O)Cc1ccc(Br)cc1
Second: COc1ccc(CCNC(=O)CSc2ccc3nnc(CCNC(=O)c4ccccc4)n3n2)cc1OC
The signal change vs control minus 3*SD hit threshold (margin above threshold, higher = more increase) of the first is higher: -10.9% for the first, -23.3% for the second.

Compared with `Cc1ccccc1OCC(=O)N=Nc1c(O)n(C)c2ccccc12`, `O=c1c2ccccc2nc(-c2ccccc2)n1O` is lower in signal change vs control minus 3*SD hit threshold (margin above threshold, higher = more increase): -17.7% for the first, -24.1% for the second.

Compared with `CCc1ccc2[nH]c(O)c(N=Nc3nc(-c4ccccc4)cs3)c2c1`, `N#C/C(=N\Nc1ccccc1F)c1nc(-c2ccccc2)cs1` is lower in signal change vs control minus 3*SD hit threshold (margin above threshold, higher = more increase): -38.8% for the first, -39.4% for the second.

First: Cc1nn(CCC(=O)NNC(=S)Nc2ccc(F)cc2)c(C)c1[N+](=O)[O-]
Second: CCOC(=O)c1sc(NC(=S)NC(=O)c2cccc(OC)c2)nc1C
The signal change vs control minus 3*SD hit threshold (margin above threshold, higher = more increase) of the first is lower: -35.8% for the first, -15.5% for the second.

First: O=C(NC(=S)NC1CCCc2ccccc21)c1ccco1 (centres undefined)
Second: O=C(NC(=S)Nc1ccccc1N1CCCCC1)c1cccs1
The signal change vs control minus 3*SD hit threshold (margin above threshold, higher = more increase) of the first is higher: -14.2% for the first, -17.4% for the second.

Compared with `Cc1nonc1CN(C)C(=O)c1ccc(OC2CCN(Cc3ccccn3)CC2)cc1`, `Cc1ccc(S(=O)(=O)c2nnn3c2nc(N2CCOCC2)c2ccccc23)c(C)c1` is lower in signal change vs control minus 3*SD hit threshold (margin above threshold, higher = more increase): -22.2% for the first, -25.3% for the second.

Compared with `COCCNC(=O)C1CCN(S(=O)(=O)N2CCC3(CC2)OCCO3)CC1`, `O=C(NC(=S)N(CC1CCC1)CC1CCCO1)c1cccc([N+](=O)[O-])c1` (centres undefined) is higher in signal change vs control minus 3*SD hit threshold (margin above threshold, higher = more increase): -40.3% for the first, -12.6% for the second.

First: CC1=CN2C(=N)/C(=C/c3ccc(Sc4ccc(Cl)cc4)o3)C(=O)N=C2S1
Second: Cc1c(-c2ccn[nH]2)cc(NC(=O)c2ccc(Cl)cc2)c(=O)n1N
The signal change vs control minus 3*SD hit threshold (margin above threshold, higher = more increase) of the first is higher: -23.1% for the first, -40% for the second.

First: CCCCCOCC1CC(C/C(C)=N/Nc2nc(-c3ccccc3)cs2)C(=O)O1 (centres undefined)
Second: Cc1cc(C)nc(SCc2nnc(SCC(=O)Nc3nc(-c4ccccc4)cs3)n2-c2ccccc2)n1
The signal change vs control minus 3*SD hit threshold (margin above threshold, higher = more increase) of the first is higher: -31.7% for the first, -32% for the second.

Compared with `O=C(Nc1ccc(Cl)c(Cl)c1)Nc1nnc(CSc2ccccc2)s1`, `O=c1[nH]c(SCc2cccc(Cl)c2)nc2ccccc12` is lower in signal change vs control minus 3*SD hit threshold (margin above threshold, higher = more increase): -17.6% for the first, -29.3% for the second.

First: C=CCSc1nc2sc3c(c2c(=O)n1CC)CCc1ccccc1-3
Second: CCn1c(SCC(=O)NC(=O)NCc2ccco2)nc2sc(C)c(C)c2c1=O
The signal change vs control minus 3*SD hit threshold (margin above threshold, higher = more increase) of the first is lower: -22.2% for the first, -17.8% for the second.

First: CCc1nccn1S(=O)(=O)c1ccc2ccc(C)cc2c1
Second: Cc1ccc(-c2onc3ccc(Cl)cc23)cc1
The signal change vs control minus 3*SD hit threshold (margin above threshold, higher = more increase) of the first is lower: -33.5% for the first, -25.3% for the second.

Going from `COc1ccc(Cc2c(O)nc(SCC(C)C)[nH]c2=O)cc1` to `CCOC(=O)c1sc2nc(Cc3ccc(Cl)cc3)[nH]c(=S)c2c1C`, the signal change vs control minus 3*SD hit threshold (margin above threshold, higher = more increase) rises from -32.4% to -19.8%.

Compared with `CC(C)c1nc2sc3c(=S)nc[nH]c3c2c2c1CCC2`, `S=c1nc[nH]c2c1sc1nc(-c3ccccc3)c3c(c12)CCCC3` is higher in signal change vs control minus 3*SD hit threshold (margin above threshold, higher = more increase): -10.6% for the first, -5.5% for the second.

Going from `O=C(O)CCCN1C(=O)C2C3c4ccccc4C(c4ccccc43)[C@@H]2C1=O` (some centres undefined) to `NC(=O)CSc1nc2ccccc2c(=O)n1CCc1ccccc1`, the signal change vs control minus 3*SD hit threshold (margin above threshold, higher = more increase) rises from -37.1% to -28.3%.

First: COc1ccc(C(CC(=O)O)NC(=O)C(c2ccccc2)c2ccccc2)cc1 (centres undefined)
Second: O=C(Cc1ccccc1)Nn1c(-c2ccccc2)nc2ccccc2c1=O
The signal change vs control minus 3*SD hit threshold (margin above threshold, higher = more increase) of the first is lower: -32.8% for the first, -21.4% for the second.

Going from `O=C(N/N=C/c1ccc(OC(F)F)cc1)C1=COCCO1` to `COc1ccc(/C=N/NC(=O)C(=O)N2CCCC2)cc1`, the signal change vs control minus 3*SD hit threshold (margin above threshold, higher = more increase) rises from -28.8% to -11.5%.

First: COc1ccc(N2CCN(C(=S)Nc3cccc(OC)c3)CC2)cc1
Second: COC(=O)c1sccc1NC(=S)N1CCN(C)CC1
The signal change vs control minus 3*SD hit threshold (margin above threshold, higher = more increase) of the first is higher: -27% for the first, -34.3% for the second.

Compared with `COc1ccc(NC(=O)CNC(=O)c2cccs2)cc1Cl`, `O=C(CN1C(=O)S/C(=C\c2cccs2)C1=O)Nc1ccc(C(=O)O)c(O)c1` is higher in signal change vs control minus 3*SD hit threshold (margin above threshold, higher = more increase): -23.5% for the first, -0.8% for the second.

Compared with `CCC(Cc1ccccc1)n1c(=S)[nH]c2ccccc2c1=O` (centres undefined), `S=c1[nH]nc(-c2ccc(Cl)cc2)n1Cc1ccccc1` is lower in signal change vs control minus 3*SD hit threshold (margin above threshold, higher = more increase): -32.2% for the first, -36.8% for the second.

Going from `S=c1nc(C2CC2)[nH]c2ccccc12` to `S=c1nc(C2CCCCC2)[nH]c2ccccc12`, the signal change vs control minus 3*SD hit threshold (margin above threshold, higher = more increase) falls from -0.5% to -20.4%.

Going from `O=C(O)CCCCCNc1nc(=S)[nH]c2ccccc12` to `O=c1c2cc(Cl)ccc2nc(-c2ccccc2)n1O`, the signal change vs control minus 3*SD hit threshold (margin above threshold, higher = more increase) rises from -17.7% to -7.8%.

First: CC(C)c1ccc(/C=N/n2c(COc3ccccc3)n[nH]c2=S)cc1
Second: CC/C(=N\NC(=S)Nc1cccc(C)c1)c1ccccc1
The signal change vs control minus 3*SD hit threshold (margin above threshold, higher = more increase) of the first is higher: -21.3% for the first, -31.9% for the second.

Compared with `C#CCN1C(=O)S/C(=C\c2ccc(-c3ccc(C(=O)O)cc3C)o2)C1=O`, `O=C1NC(=S)/C(=C\c2ccc(-c3ccccc3Cl)o2)S1` is lower in signal change vs control minus 3*SD hit threshold (margin above threshold, higher = more increase): -26.1% for the first, -34.6% for the second.

Compared with `Cc1cccc(C)c1NC(=O)Cn1cnc2c(=O)n(C)c(=O)n(C)c21`, `Cn1nc(C(=O)Nc2ccc3c(c2)OCO3)c2ccccc2c1=O` is lower in signal change vs control minus 3*SD hit threshold (margin above threshold, higher = more increase): -26.9% for the first, -35.3% for the second.

Compared with `CCOC(=O)NC(=O)/C(C#N)=N\Nc1ccc(Cl)cc1`, `COc1ccc2nc(N3CCCCC3)c(/C=C3\SC(=S)NC3=O)cc2c1` is higher in signal change vs control minus 3*SD hit threshold (margin above threshold, higher = more increase): -36.7% for the first, -33% for the second.

With `Cn1c(O)c(N=Nc2nc(-c3ccccc3)cs2)c2ccccc21` the signal change vs control minus 3*SD hit threshold (margin above threshold, higher = more increase) was 31.7% (active).
With `CCC1(c2ccc(Cl)cc2)NC(=S)N(c2ccc(C)cc2)N1` (centres undefined) the signal change vs control minus 3*SD hit threshold (margin above threshold, higher = more increase) was 18.9% (active).
With `CCC1(c2ccc(Cl)cc2)NC(=S)N(c2ccccc2)N1` (centres undefined) the signal change vs control minus 3*SD hit threshold (margin above threshold, higher = more increase) was 40.1% (active).
In the case of `CCC1(c2ccccc2)NC(=S)N(c2ccc(C)cc2)N1` (centres undefined), the signal change vs control minus 3*SD hit threshold (margin above threshold, higher = more increase) is reported as 48.2% (active).
For `C=CCn1c(SCc2ccc(C(=O)O)cc2)nc2sc(C)c(C)c2c1=O`, the signal change vs control minus 3*SD hit threshold (margin above threshold, higher = more increase) was 7% (active).
With `S=c1nc[nH]c2c1sc1nc(N3CCOCC3)c3c(c12)CCCC3` the signal change vs control minus 3*SD hit threshold (margin above threshold, higher = more increase) was 1.1% (active).
For `S=c1nc(Cc2ccccc2)[nH]c2ccccc12`, the signal change vs control minus 3*SD hit threshold (margin above threshold, higher = more increase) was 36% (active).
For `S=c1nc(COc2ccccc2)[nH]c2ccccc12`, the signal change vs control minus 3*SD hit threshold (margin above threshold, higher = more increase) was 59.3% (active).
In the case of `S=c1nc(Cc2ccc(Cl)cc2)[nH]c2ccccc12`, the signal change vs control minus 3*SD hit threshold (margin above threshold, higher = more increase) is reported as 7.6% (active).
In the case of `S=c1nc(SCc2ccccc2)[nH]c2ccccc12`, the signal change vs control minus 3*SD hit threshold (margin above threshold, higher = more increase) is reported as 40.3% (active).
In the case of `O=C1NC(=S)S/C1=C\c1ccc2ccccc2c1`, the signal change vs control minus 3*SD hit threshold (margin above threshold, higher = more increase) is reported as 30.2% (active).
In the case of `O=c1c2ccccc2nc(-c2ccc(Cl)c(Cl)c2)n1O`, the signal change vs control minus 3*SD hit threshold (margin above threshold, higher = more increase) is reported as 20.1% (active).
In the case of `O=c1c2ccccc2nc(-c2cccc(Cl)c2)n1O`, the signal change vs control minus 3*SD hit threshold (margin above threshold, higher = more increase) is reported as 0.8% (active).
With `Cc1ccc(-c2nc3ccc(Cl)cc3c(=O)n2O)cc1` the signal change vs control minus 3*SD hit threshold (margin above threshold, higher = more increase) was 38% (active).
For `O=c1c2cc(Cl)ccc2nc(-c2ccc(Cl)c(Cl)c2)n1O`, the signal change vs control minus 3*SD hit threshold (margin above threshold, higher = more increase) was 62.4% (active).
